Among all 2,300 compounds or so, about 20 (0.9%) were called active.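 Rule for the calls: active = mean activation across replicates above 26.72%, the hit cutoff set for this confirmation screen; inactive = the rest.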 What follows is part of a selection rich in actives, with near analogues and random picks from the rest.
biological target: G-protein coupled receptor 151 (Homo sapiens) (UniProt Q8TDV0); assay: GPR151 activators, triplicate retest, confirmation, cell-based, PathHunter beta-arrestin, luminescence, set 2 (AID 1508608); details: GPR151 PathHunter beta-arrestin cells, 90 min, at 11.2 µM, active compounds read high, 100% = signal from added EA reagent;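 note: 0% = plate median of compound wells and 100% = EA reagent high control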
Sequence (Q8TDV0 whole entry, looked up): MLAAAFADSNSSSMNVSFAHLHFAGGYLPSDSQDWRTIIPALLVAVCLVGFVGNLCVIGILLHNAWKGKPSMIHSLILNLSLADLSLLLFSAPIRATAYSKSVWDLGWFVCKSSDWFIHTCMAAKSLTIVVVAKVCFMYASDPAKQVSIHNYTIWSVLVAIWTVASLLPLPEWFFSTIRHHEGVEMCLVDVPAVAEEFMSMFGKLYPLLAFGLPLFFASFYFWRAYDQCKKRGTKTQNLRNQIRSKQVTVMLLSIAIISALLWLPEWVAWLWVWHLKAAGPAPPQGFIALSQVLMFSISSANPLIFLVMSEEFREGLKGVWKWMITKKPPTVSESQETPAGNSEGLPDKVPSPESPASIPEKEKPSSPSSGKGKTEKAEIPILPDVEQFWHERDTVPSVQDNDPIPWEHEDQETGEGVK

| SMILES | activation |
| --- | --- |
| COc1ccc(C(=O)NC(C)c2csc(C)n2)cc1OC1CCN(C(C)=O)CC1 (stereo unspecified) | 1.6% (inactive) |
| O=C(Nc1cc(C(F)(F)F)ccc1Cl)c1ccc(C(=O)C(=O)c2ccccc2)cc1 | -1.66% (inactive) |
| CC1=NN(c2ccccc2)C(=O)/C1=C\c1ccc([N+](=O)[O-])cc1 | -3.53% (inactive) |
| COc1ccc(/C=c2\sc3ncnn3c2=O)c(OC)c1 | 1.55% (inactive) |
| COc1ccccc1C1SC(NC(C)=O)=NN1C(C)=O (stereo unspecified) | 4.02% (inactive) |
| CC(=O)Oc1ccccc1N1C(=O)c2cccc([N+](=O)[O-])c2C1=O | 28.3% (active) |
| CCC1CN(CCNC(=O)c2scc3c2OCCO3)Cc2cc(OC)ccc2O1 (stereo unspecified) | 6.33% (inactive) |
| CCN(c1ccccc1)c1ncnc2c1cnn2-c1ccc(Cl)cc1 | 5.9% (inactive) |
| Cc1ccc(-c2cc(=O)c3cc(Cl)ccc3o2)cc1 | -6.67% (inactive) |
| CCOc1ccc(C(=O)Nc2nc(-c3ccc(CC)cc3)cs2)cc1 | 4.71% (inactive) |
| CNc1nc2c(-c3ccc(Cl)cc3)nnn2c2ccccc12 | 16.9% (inactive) |
| COc1ccc(CC2(C)OC(c3ccc(C)c([N+](=O)[O-])c3)=NN2C(C)=O)cc1 (stereo unspecified) | -3.14% (inactive) |
| CC(NC(=O)c1ccco1)c1nnc2n1CCN(Cc1cccc(F)c1)CC2 (stereo unspecified) | 17.5% (inactive) |
| CN(C)c1ccc(CNCCC2CCOC(C)(C)C2)cc1 (stereo unspecified) | 0.83% (inactive) |
| O=C(CCC(=O)Nc1cc(C(F)(F)F)ccc1Cl)N/N=C\c1ccccc1O | -2.79% (inactive) |
| CC1=C(C(=O)OCc2ccco2)C(c2ccc(F)cc2)NC(=O)N1 (stereo unspecified) | 3.69% (inactive) |
| O=C(CSc1nnc(Cc2cc(=O)[nH]c(=O)[nH]2)n1-c1ccccc1)NC1CCCC1 | 2.56% (inactive) |
| CC1CCCN(C(=O)C(=O)N2CCCC(C)C2)C1 (stereo unspecified) | 3.28% (inactive) |
| O=c1/c(=C\c2ccccc2Cl)sc2nc3ccccc3n12 | -1.37% (inactive) |
| Cn1ncc2c(NCCc3ccc(Cl)cc3Cl)ncnc21 | 27.9% (active) |
| COc1ccccc1C(=O)NC(C)C(c1cccs1)N1CCOCC1 (stereo unspecified) | -5.85% (inactive) |

| SMILES | activation |
| --- | --- |
| COc1ccc(NC(=O)c2cc3c(CO)cnc(C)c3oc2=N)cc1Cl | -0.43% (inactive) |
| C#CCOc1c(Br)cc(C=O)cc1OC | -0.43% (inactive) |
| O=C(NCCc1ccccc1)c1cc(S(=O)(=O)N2CCOCC2)ccc1F | -1.01% (inactive) |
| O=C1NC(=O)C(=Cc2ccc(-c3ccc(O)c([N+](=O)[O-])c3)o2)C(=O)N1 | -2.55% (inactive) |
| Cc1ccc2nc(NC(=O)CCCN3C(=S)NC(C)(C)CC3C)sc2c1 (stereo unspecified) | 2.74% (inactive) |
| COc1ccc(-c2nc(Nc3ccc(C)c(Cl)c3)c3ccccc3n2)cc1OC | 12.1% (inactive) |
| COc1ccc2c(c1)N(C)/C(=c1/s/c(=c3/sc4nc5ccccc5n4c3=O)n(C)c1=O)S2 | 5.91% (inactive) |
| CCN(CC)S(=O)(=O)c1ccc(-c2csc(=Nc3ccccc3OC)n2CC)cc1 | 28.4% (active) |
| COc1ccc(CCNC(=O)Cn2ncn3cccc3c2=O)cc1OC | 3.19% (inactive) |
| COc1cc(NC(=O)c2nn3c(C(F)(F)F)cc(-c4ccco4)nc3c2Cl)c(OC)cc1Cl | -0.24% (inactive) |
| CCOc1ccc(-c2ccc(/C=C3/C(=N)N4C=C(C)SC4=NC3=O)o2)c([N+](=O)[O-])c1 | -0.37% (inactive) |
| CCC(C)NC(=O)c1ccc(-n2c(=S)[nH]c3ccccc3c2=O)cc1 (stereo unspecified) | 7.03% (inactive) |
| CSc1ncc(Cl)c(C(=O)Nc2nc3ccc(S(C)(=O)=O)cc3s2)n1 | -3.08% (inactive) |
| Cc1ccc(-c2nnc(SCC(=O)NCc3ccccc3Cl)nc2-c2ccc(C)cc2)cc1 | -2.15% (inactive) |
| CC1=C(C(=O)OCC(C)C)C(c2ccc(Cl)cc2Cl)NC(=O)N1 (stereo unspecified) | 1.8% (inactive) |
| CCC(=O)N1CCc2cc(S(=O)(=O)Nc3cccc(C)c3)ccc21 | -1.7% (inactive) |
| CN1CCN(C(CNS(=O)(=O)c2ccccc2)c2cccnc2)CC1 (stereo unspecified) | -1.58% (inactive) |
| CCOc1ccc(NC(=O)CN2CCN(CC(=O)Nc3ccc(N(C)C)cc3)CC2)cc1 | -2.91% (inactive) |
| CC1CCCCC1NS(=O)(=O)c1ccc2c(c1)CCN2C(=O)C1CC1 (stereo unspecified) | -8.17% (inactive) |
| Cc1ccc(O)c(NC(=O)COCc2cc(-c3ccc(F)cc3)on2)c1 | -1.43% (inactive) |

Source: PubChem BioAssay AID1508608 (The Scripps Research Institute Molecular Screening Center, 2020)
